This excerpt belongs to a sample that is enriched for hits.
Shiga toxin inh: A qHTS for Small Molecule Inhibitors of Shiga Toxin. Vero cells, Shiga toxin protein synthesis inhibition reporter. inhibition, % at 38.7 µM. actives 9.2% (n = 290,000). AID 2315, 2010; in the data active = inhibition mostly above about 28%, no sharp cut-off; inactive = mostly below about 43%; note: 0% is about no effect
TbPYK inhibitor: qHTS of Trypanosoma Brucei Inhibitors | pyruvate kinase (Trypanosoma brucei), Q57TT1 | TbPYK enzyme, Kinase-Glo Plus ATP luminescence, 45 min | Potency, µM (doses to about 76.8 µM), for the others: at the top dose activity, negative = inhibition, hits mostly inhibitors | actives 0.12% (n = 410,000); note: potency is the fitted concentration of half-maximal effect; % is set by controls: 0 for no effect and ±100 for the full control effect; nearly all actives have a fitted effect of over 50% in size
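Quantitative HTS: titrated library compounds versus trypanosomal pyruvate kinase in TEA buffer (pH 7.2) containing KCl, MgCl2, BSA and Tween-20. Reactions were initiated with ADP, 130 uM final. Kinase-Glo Plus luminescence was read after 45 min at RT.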
RE007 growth inh: qHTS Assay for Inhibitors of the HIV-1 protein Vpr; Potency, µM (titrated, usually from 92.2 µM), without a hit: top-dose activity change, negative = less growth, usual class: inhibitors; actives 0.21% (n = 360,000); S. pombe RE007 Vpr strain, BacTiter-Glo ATP luminescence, 24 h; AID 651644, 2012; active = well fitted falling curve with a large enough effect; inconclusive = small, poorly fitted or top-dose-only effect; inactive = no such curve, though single readings can be large or run the other way; note: potency is the fitted concentration of half-maximal effect; % is set by controls: 0 for no effect and ±100 for the full control effect; nearly all actives have a fitted effect of over 50% in size
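Fission yeast strain RE007, carrying one chromosomally integrated HIV-1 vpr copy, was seeded at OD 0.01 in PMG+AL medium with 23 nL pinned compound. After 24 h at 30 °C and 99% humidity, viability was read by BacTiter-Glo luminescence.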
LmPK inh: qHTS Assay for Inhibitors of Leishmania Mexicana Pyruvate Kinase (LmPK). Q27686. actives 0.37% (n = 290,000). Potency, µM (highest dose often 57.5 µM), without a hit: at the top dose activity change, negative = inhibition, hits mostly inhibitors. purified LmPK, Kinase-Glo ATP luminescence, 1 h; note: potency is the fitted concentration of half-maximal effect; % is set by controls: 0 for no effect and ±100 for the full control effect
Target sequence (Q27686 whole entry, looked up): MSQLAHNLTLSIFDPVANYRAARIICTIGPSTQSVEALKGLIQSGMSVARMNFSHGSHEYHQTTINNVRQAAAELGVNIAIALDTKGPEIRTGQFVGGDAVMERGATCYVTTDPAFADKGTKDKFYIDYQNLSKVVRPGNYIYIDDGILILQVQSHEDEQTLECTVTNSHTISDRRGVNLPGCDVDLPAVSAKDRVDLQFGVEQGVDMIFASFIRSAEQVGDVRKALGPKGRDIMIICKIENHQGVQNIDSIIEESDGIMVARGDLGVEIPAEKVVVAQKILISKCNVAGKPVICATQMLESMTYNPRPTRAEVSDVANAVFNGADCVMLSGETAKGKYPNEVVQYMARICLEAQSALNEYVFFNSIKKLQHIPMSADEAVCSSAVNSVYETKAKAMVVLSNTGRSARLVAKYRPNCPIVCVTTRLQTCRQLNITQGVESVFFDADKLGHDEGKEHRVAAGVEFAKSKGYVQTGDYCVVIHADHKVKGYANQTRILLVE
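Purified LmPK (0.1 nM) with 0.5 mM PEP and 0.1 mM ADP in imidazole buffer pH 7.2 with MgCl2/KCl, 1 h at room temperature. ATP formed was read by luciferase luminescence and normalized to no-enzyme and uninhibited controls.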
Giardia FBPA inh-1: qHTS Assay for Inhibitors of Fructose-1,6-bisphosphate Aldolase from Giardia Lamblia | A8B2U2 | purified Giardia FBPA | Potency, µM (top dose mostly 59.6 µM), for inactives: at the top dose activity, negative = inhibition, actives largely listed as inhibitors | actives 0.71% (n = 290,000) | AID 2451, 2010; note: potency is the fitted concentration of half-maximal effect; % is set by controls: 0 for no effect and ±100 for the full control effect; nearly all actives have a fitted effect of over 55% in size
Target sequence (A8B2U2 whole entry, looked up): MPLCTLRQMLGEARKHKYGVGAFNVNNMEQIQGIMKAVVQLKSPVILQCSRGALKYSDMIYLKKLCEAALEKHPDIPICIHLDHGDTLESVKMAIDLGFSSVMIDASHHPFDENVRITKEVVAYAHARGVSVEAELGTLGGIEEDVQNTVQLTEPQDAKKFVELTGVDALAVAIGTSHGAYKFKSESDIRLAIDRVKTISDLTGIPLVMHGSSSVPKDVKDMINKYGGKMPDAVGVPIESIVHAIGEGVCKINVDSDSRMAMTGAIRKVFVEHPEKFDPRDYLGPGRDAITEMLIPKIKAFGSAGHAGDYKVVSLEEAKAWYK
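40 nM FBPA preincubated 10 min at RT with compound (up to 57.5 uM final), then substrate plus GAPDH/TPI/NAD/arsenate coupling and diaphorase/resazurin added. Fluorescence read after 20 min at RT, 525/598 nm.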
Cycloheximide cs: Cycloheximide Counterscreen for Small Molecule Inhibitors of Shiga Toxin. cell reporter, cycloheximide protein synthesis inhibition counterscreen. max response, %. actives 12% (n = 300,000). AID 2314, 2010; in the data active = max response mostly above about 13%, no sharp cut-off; inactive = mostly below about 14%; note: read at 38.3 µM for the half of the compounds with a filed dose; 0% is about no effect
Giardia growth: qHTS Assay for Inhibitors of Fructose-1,6-bisphosphate Aldolase from Giardia Lamblia: Giardia lamblia growth inhibition; shares compounds with Giardia FBPA inh-1; Giardia lamblia trophozoite growth inhibition; Potency, µM (top dose mostly 57.5 µM), for inactives: top-dose activity change, negative = inhibition, hits mostly inhibitors; actives 5% (n = 1,500);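 note: potency is the fitted concentration of half-maximal effect; trophozoites exposed to compound for 48 h at 37 °C; % is set by controls: 0 for no effect and ±100 for the full control effect; nearly all actives have a fitted effect of over 70% in size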
Mammalian tox: qHTS Assay for Inhibitors of Fructose-1,6-bisphosphate Aldolase from Giardia Lamblia: Mammalian cellular toxicity; shares compounds with Giardia FBPA inh-1; mammalian cell viability counter-screen, qHTS; Potency, µM (top dose mostly 57.5 µM), for the others: top-dose viability change, negative = toxicity, actives largely listed as inhibitors; actives 4% (n = 1,500); AID 2786, 2010;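 note: Chinese hamster ovary cells used as mammalian cytotoxicity surrogate; viability measured as cellular ATP by luminescence; potency is the fitted concentration of half-maximal effect; compound exposure lasted 48 h before reading; % is set by controls: 0 for no effect and ±100 for the full control effect; nearly all actives have a fitted effect of over 60% in size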
Giardia FBPA inh-2: qHTS Assay for Inhibitors of Fructose-1,6-bisphosphate Aldolase from Giardia Lamblia: Primary screen confirmation; shares compounds with Giardia FBPA inh-1; purified Giardia aldolase enzyme activity, qHTS; AID 2787, 2010; actives 5% (n = 1,500); Potency, µM (top dose mostly 57.5 µM), for inactives: at the top dose activity change, negative = inhibition, most hits filed as inhibitors; note: potency is the fitted concentration of half-maximal effect; % is set by controls: 0 for no effect and ±100 for the full control effect; nearly all actives have a fitted effect of over 45% in size
Rabbit FBPA inh: qHTS Assay for Inhibitors of Fructose-1,6-bisphosphate Aldolase from Giardia Lamblia: Rabbit FBPA Selectivity; shares compounds with Giardia FBPA inh-1; Rabbit muscle FBPA enzyme inhibition, selectivity counter-screen; Potency, µM (doses to about 57.5 µM), for inactives: at the top dose activity, negative = inhibition, actives largely listed as inhibitors; actives 4% (n = 1,500); AID 2794, 2010; note: potency is the fitted concentration of half-maximal effect; % is set by controls: 0 for no effect and ±100 for the full control effect; nearly all actives have a fitted effect of over 60% in size
GAPDH coupling: qHTS Assay for Inhibitors of Fructose-1,6-bisphosphate Aldolase from Giardia Lamblia: Coupling assay counterscreen confirmation; shares compounds with Giardia FBPA inh-1; GAPDH coupling enzyme counterscreen, biochemical, qHTS; Potency, µM (doses to about 57.5 µM), for the others: at the highest dose activity change, negative = inhibition, hits mostly inhibitors; actives 6% (n = 1,500); AID 2795, 2010; note: potency is the fitted concentration of half-maximal effect; % is set by controls: 0 for no effect and ±100 for the full control effect; nearly all actives have a fitted effect of over 55% in size
* hit, by the source's call; ? = inconclusive; . = not tested or not shown; ! = a repeat was not active; [ ] = remark or other dose. Unless noted, calls come from the whole dose curve; as a rule, active = well fitted curve in the direction sought with a large enough effect; inconclusive = small, poorly fitted or top-dose-only effect, or another doubt; inactive = no such curve, though single readings can be large; an effect the other way counts as inactive or inconclusive.

SMILES	Shiga toxin inh	TbPYK inhibitor	RE007 growth inh	LmPK inh	Giardia FBPA inh-1	Cycloheximide cs	Giardia growth	Mammalian tox	Giardia FBPA inh-2	Rabbit FBPA inh	GAPDH coupling
O/N=C/c1ccc2cccc(O)c2n1	44*	-1%	-24%	2%	7.1µM*	7.8*	9%[10.4 µM]	-10%	2µM*	-29%	-28%
COC(=O)c1ccccc1NC(=O)c1ccco1	-5	-1%	-16%	-6%	12%	-1	.	.	.	.	.
COc1cccc2sc(Nc3nnc(-c4ccc(F)cc4)o3)nc12	39	-7%	-24%	6%	16µM*	19*	67%	-11%	13%	-6%	0%
Nc1nc(=S)c2[nH]cnc2[nH]1	.	14µM*!	-6%[18.4 µM]	.	3.2µM*	.	2%[38.3 µM]	7.1µM*	-12%	-12%	-5%
Cc1ccc(-n2nnc(-c3nc(-c4cccs4)no3)c2N)cc1C	.	3%	.	.	.	.	.	.	.	.	.
O=C1[C@H]2[C@H]3[C@H](O)[C@H](O)C/C(=N/OC[C@@H](O)COCc4ccco4)[C@@H]3CC[C@@H]2C(=O)N1Cc1ccc2c(c1)OCO2	.	.	.	.	3%[12.9 µM]	.	.	.	.	.	.
O=C(NNC(=O)c1ccccc1[N+](=O)[O-])c1cnccn1	-4	4%	14%	3%	20µM*	-1	?	-13%	2%	1%	-4%
CC(C)(C)N1C(=O)[C@H]2[C@H]3[C@H](O)[C@H](O)C/C(=N/OC[C@@H](O)COCc4ccco4)[C@H]3CC[C@@H]2C1=O	.	.	.	.	3%[12.9 µM]	.	.	.	.	.	.
O=C(COC(=O)c1ccc(F)cc1Cl)NC1CCCCCCC1	.	-10%	35%	.	.	.	.	.	.	.	.
COCc1[nH]c(=S)c(C#N)cc1C(=O)OC	7	?	16%	21%	16µM*	-4	20%	8%	4%	1%	-8%
C[C@@H]1C[C@](C)(C(=O)c2ccco2)C=C1c1ccco1	.	.	.	.	0%	.	.	.	.	.	.
Cc1cccnc1Nc1nc(-c2ccc(O)c(O)c2)cs1	80*	-16%	4%	-4%	10µM*	45*	-18%	-3%	-19%	-29%	-14%
O=S(=O)(c1ccc(Cl)cc1)N1CCN(c2nc(-c3cccc(Br)c3)nc3ccccc23)CC1	-8	.	.	.	.	-4	.	.	.	.	.
NS(=O)(=O)c1cccc(NC(=S)NC(=O)c2cccc([N+](=O)[O-])c2)c1	1	0%	10%	0%	18µM*	2	3%[10.4 µM]	2%	1%	3%	5%
Cc1ccc(C(=O)c2oc3ccccc3c2NC(=O)C(C)Oc2ccccc2Cl)cc1 (stereo not given)	.	-1%	.	.	.	.	.	.	.	.	.
COc1ccc(NC(=O)C(NS(=O)(=O)c2cccc3nsnc23)C(C)C)cc1 (stereo not given)	.	1%	.	.	.	.	.	.	.	.	.
Cn1ccnc1SC(C(=O)O)c1ccccc1 (stereo not given)	-7	2%	-1%	-4%	14µM*	-2	?	20%	5%	6%	3%
O=S1(=O)N=C(N/N=C/c2cccs2)c2ccccc21	-2	-4%	11%	-2%	2µM*	-1	-3%[38.3 µM]	-5%	1%	12%	4%
CN(C)C(=S)SSC(=S)N(C)C	12	4.5µM*	3.2µM*	1%	40µM*	23*	14µM*	4.5µM*	?	?	40µM*
O=C(O)c1ccc(/C=C/c2ccc3cccc(O)c3n2)cc1	82*	-6%	-9%	-21%	18µM*	41*	27%	-8%	4µM*	?	?
CCOc1ccc(NC(=O)CC(NCc2ccccn2)C(=O)O)cc1 (stereo not given)	-7	-1%	10%	-2%	5µM*	3	-14%[38.3 µM]	22%	13%	-5%	-25%
Cc1ccc(NC(=O)C(SCC(=O)O)c2ccccc2)cc1C (stereo not given)	13	0%	3%	1%	19%	-2	.	.	.	.	.
O=C1/C(=C\c2ccco2)CCC/C1=C\c1ccco1	10	-16%	8%	4%	16µM*	-2	14%	?	-4%	5%	-3%
Cc1ccc(Cn2c(=O)n(Cc3ccccc3Cl)c(=O)c3cccnc32)cc1	.	-3%	.	.	.	.	.	.	.	.	.
O=C(COc1ccccc1F)NC1CC(=O)N(c2ccc3c(c2)OCCO3)C1 (stereo not given)	.	2%	.	.	.	.	.	.	.	.	.
Cc1c(C(=O)NCCSCc2c(Cl)cccc2Cl)cccc1[N+](=O)[O-]	16	2%	10%	1%	0%	-1	.	.	.	.	.
Cc1cc(C)c(-n2[nH]nnc2=S)c(C)c1	-5	?	4%	1%	14µM*	-1	8%[10.4 µM]	14%	5%	6%	10%
CN(C)C(=O)CSc1nnc([C@@H](N)Cc2ccccc2)o1	-4	-12%	-7%	-5%	10%	0	.	.	.	.	.
COc1ccc(OC)c(NC(=O)CN(C)CC(=O)Nc2ccccc2Br)c1	-6	-12%	-2%	-1%	18µM*	-3	-14%	8%	-4%	7%	6%
Cc1ccc(NC(=O)CN(C)CC(=O)Nc2ccccc2Oc2ccccc2)cc1	-19	11%	3%	-14%	13µM*	-2	-26%	-5%	-1%	-3%	3%
